Measured values from PubChem BioAssay (NCI).
Several values for one entry are separate records, joined by “and”; a condition that tells them apart may be missing. Equal entries are not always repeated. The panel holds about 83,000 compounds, 20% with a hit somewhere; the sample as a whole holds those more often.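 Results are percent growth after 48 hours of single-concentration exposure. 100 means growth as in untreated cells, lower positive values show inhibition; negative values down to -100 show cell death.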 A number with no mark means an inactive call. Activity calls are given as the source filed them. Rule for the calls: active = growth percent below 10; inactive = the rest.

Experiments:
Assay in all cases: NCI-60 one-dose screen, 48 h (100 = growth as untreated, 0 = no growth, -100 = all killed)
Settings in all cases: 10 µM unless noted
T-47D breast = system: T-47D breast
BT-549 breast = system: BT-549 breast
MDA-MB-435 melanoma = system: MDA-MB-435 melanoma
SW-620 colon = system: SW-620 colon
MCF7 breast = system: MCF7 breast
HCT-116 colon = system: HCT-116 colon
HCC-2998 colon = system: HCC-2998 colon
KM12 colon = system: KM12 colon

| Structure (SMILES) | growth (T-47D breast) | growth (BT-549 breast) | growth (MDA-MB-435 melanoma) | growth (SW-620 colon) | growth (MCF7 breast) | growth (HCT-116 colon) | growth (HCC-2998 colon) | growth (KM12 colon) |
| --- | --- | --- | --- | --- | --- | --- | --- | --- |
| NCCSSC/C=C\CSSCCN | 86.4% | 100% | 105% | 102% | 97.2% | 94.3% | 112% | 102% |
| O=C1C2=C(Nc3cc(Cl)ccc3N2)OC1c1c[nH]c2ccc(COc3ccccc3)cc12 (centres undefined) | 68.4% | 26.7% | 84.6% | 85% | 64.2% | 72.4% | 83.7% | 87.1% |
| Cn1c(-c2ccccc2)cc(=O)cc1-c1ccccc1 | 97.1% | 86.8% | 116% | 51.7% | 53.3% | 61.6% | 127% | 98.5% |
| Cc1nc(Nc2ccc(Cl)cc2)c2cnn(-c3ccccc3)c2n1 | 101% | 102% | 94.7% | 98.4% | 88.2% | 101% | 105% | 106% |
| CCC(=O)Oc1ccc(OCc2ccccc2)cc1 | 113% and 89.5% | 73.4% | 96.9% and 82.1% | 90.2% and 79.7% | 91.4% and 88.5% | 99.7% and 102% | 84.4% and 87.7% | 86.5% and 89.6% |
| COc1ccc(/C=N/NC(N)=S)cc1 | 85.6% | 104% | 100% | 125% | 103% | 89.3% | 90.7% | 119% |
| COc1ccc(CCO)cc1 | 101% | 105% | 109% | 104% | 102% | 94.6% | 107% | 102% |
| CCC(C)(O)CCC(C)(O)CC (centres undefined) | 96% | 107% | 111% | 112% | 92.4% | 101% | 87.7% | 103% |
| COc1ccc(COC=O)cc1 | 91.2% | 110% | 113% | 108% | 99.3% | 99.1% | 94.3% | 103% |
| COc1cc(C2c3cc4c(cc3C(OC(=O)C[n+]3ccccc3)C3COC(=O)C23)OCO4)cc(OC)c1OC (centres undefined) | 94.8% | 19.8% | -8.6% (active) | 21.3% | 9.23% (active) | 5.09% (active) | 13.3% | -8.66% (active) |
| CC(NC(=O)CCl)c1ccccc1 (centres undefined) | 103% | 95.3% | 99.7% | 96.4% | 94% | 97.6% | 106% | 105% |
| Cc1c(Cl)cc(Cl)c(N)c1Cl | 104% | 112% | 104% | 101% | 98.6% | 103% | 113% | 114% |
| CC(C)(C)C1CCC(=NO)CC1 (centres undefined) | 96.6% | 115% | 99.8% | 106% | 83.9% | 96.8% | 107% | 103% |
| O=[N+]([O-])c1ccc(N2CCN=N2)cc1 | 67.3% | 85.3% | 77.5% | 81.8% | 87.5% | 81.7% | 107% | 77.3% |
| CC(=O)Oc1ccc(C(c2ccc(OC(C)=O)cc2)c2ccccn2)cc1 | -15.1% (active) and -18.5% (active) | -16.4% (active) | 110% and 103% | 104% and 83.9% | 20.6% and 34.8% | 88.6% and 96% | 70.5% | 80% and 85% |
| CCN(C)c1ccccc1 | 105% | 84.2% | 104% | 110% | 90.7% | 106% | 107% | 109% |
| Cc1cccc(Cl)c1N | 110% | 111% | 95.7% | 96.9% | 99% | 113% | 102% | 110% |
| C=CCN1C(=O)c2ccccc2C1=O | 118% | 96.8% | 106% | 98.5% | 98.6% | 99.2% | 104% | 110% |
| COc1ccc(S(=O)(=O)c2ccc(F)cc2)cc1 | 99% | 99% | 122% | 103% | 101% | 102% | 111% | 106% |
| Nc1c(S(=O)(=O)O)cc(Br)c2c1C(=O)c1ccccc1C2=O | 90% and 96.7% | 110% | 105% and 115% | 109% and 111% | 96.8% and 93.8% | 109% | 108% and 109% | 104% and 108% |
| CCOc1ccc(/C=C\C(=O)O)cc1 | 122% | 125% | 107% | 101% | 95.2% | 119% | 109% | 106% |
| CCOC(=O)c1ccc(C(=N)N)cc1 | 105% | 119% | 109% | 102% | 95.3% | 106% | 103% | 109% |
| Cc1ccc(S(=O)(=O)n2ccnc2)cc1 | 96.8% | 122% | 108% | 109% | 99% | 98% | 102% | 95.8% |
